According to the supplement of paper PMC8877412:
Where a name gives a salt, the structure may show the parent alone. ± gives the uncertainty stated by the source.

test system: NCC-PMP1-C1; assay: cell viability relative to DMSO control; higher = less growth inhibition; conditions: 10 µM; 72 h
Method: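 NCC-PMP1-C1 pseudomyxoma peritonei cells were seeded in 384-well plates coated with Matrigel and MEF (1e4 cells). Viability was read after 72 h by CCK-8 and expressed as % of the DMSO control, mean ± SD of duplicates.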

Structure (SMILES)	cell viability
CCCCC1C(=O)N(c2ccccc2)N(c2ccccc2)C1=O [Phenylbutazone]	119 ± 5.4%
O=c1[nH]c(=O)n([C@H]2C[C@H](O)[C@@H](CO)O2)cc1F [Floxuridine]	108 ± 12%
CN(CCOc1ccc(CC2SC(=O)NC2=O)cc1)c1ccccn1 (stereo not given) [Rosiglitazone]	101 ± 3.3%
C[C@]12CC[C@@H]3c4ccc(O)cc4C[C@@H](CCCCCCCCC[S+]([O-])CCCC(F)(F)C(F)(F)F)[C@H]3[C@@H]1CC[C@@H]2O (stereo not given in full) [Fulvestrant]	-7.846 ± 0.067%
COc1cc2nccc(Oc3ccc(NC(=O)C4(C(=O)Nc5ccc(F)cc5)CC4)cc3)c2cc1OC [Cabozantinib malate (XL184)]	52.5 ± 6.2%
C#Cc1cccc(Nc2ncnc3cc(OCCOC)c(OCCOC)cc23)c1 [Erlotinib]	66.7 ± 5.8%
Nc1[nH]cnc2ncnc1-2 [Adenine HCl]	108 ± 25%
Cc1ccc(-n2[nH]c(C)c(N=Nc3cccc(-c4cccc(C(=O)O)c4)c3O)c2=O)cc1C [Eltrombopag Olamine]	113 ± 3.3%
C[C@@]12C[C@@]3(O)O[C@@H](O1)[C@]1(COC(=O)c4ccccc4)[C@H]3C[C@@]12O[C@@H]1O[C@H](CO)[C@@H](O)[C@H](O)[C@H]1O [Paeoniflorin]	78.6 ± 9%
Cc1ccc(NC(=O)c2ccc(CN3CC[C@H](N(C)C)C3)c(C(F)(F)F)c2)cc1Nc1nccc(-c2cncnc2)n1 [Bafetinib (INNO-406)]	72.1 ± 3.7%
CN(N=O)C(=O)NC1C(O)OC(CO)C(O)C1O (stereo not given) [Streptozotocin (STZ)]	111 ± 3.5%
Nc1nc2[nH]cnc2c(=S)[nH]1 [Thioguanine]	88.9 ± 9.4%
CCOc1cc(C(C)(C)C)ccc1C1=N[C@@](C)(c2ccc(Cl)cc2)[C@@](C)(c2ccc(Cl)cc2)N1C(=O)N1CCN(CCCS(C)(=O)=O)CC1	52.5 ± 3.1%
CC(C)c1nc(CN(C)C(=O)N[C@@H](CCN2CCOCC2)C(=O)N[C@H](CC[C@H](Cc2ccccc2)NC(=O)OCc2cncs2)Cc2ccccc2)cs1 [Cobicistat (GS-9350)]	83.8 ± 3.1%
COC(=O)C1=C(C#N)NC(C)=C(C(=O)OC(C)C)C1c1cccc([N+](=O)[O-])c1 (stereo not given) [Nilvadipine]	82.8 ± 3.3%
CC(=O)OCC(=O)[C@@]1(O)CC[C@H]2[C@@H]3CCC4=CC(=O)CC[C@]4(C)[C@H]3C(=O)C[C@@]21C [Cortisone acetate]	114 ± 4.4%
COc1cc2c(cc1O)CCN[C@]21CS[C@@H]2c3c(OC(C)=O)c(C)c4c(c3[C@H](COC1=O)N1[C@@H]2[C@H]2c3c(cc(C)c(OC)c3O)C[C@@H]([C@@H]1O)N2C)OCO4 [Trabectedin]	-0.842 ± 0.95%
Nc1nc2n[nH]nc2c(=O)[nH]1 [Azaguanine-8]	55.8 ± 6.5%
Nc1ccn([C@@H]2O[C@H](CO)[C@@H](O)C2(F)F)c(=O)n1 [Gemcitabine HCl]	67.5 ± 15%
CN(C)C/C=C/C(=O)Nc1cc2c(Nc3ccc(F)c(Cl)c3)ncnc2cc1O[C@H]1CCOC1 [Afatinib (BIBW2992)]	12.4 ± 2.3%

Structure (SMILES)	cell viability
C[C@]1(O)C[C@@H](c2nc(-c3ccc4ccc(-c5ccccc5)nc4c3)c3c(N)nccn32)C1 [Linsitinib (OSI-906)]	58.9 ± 2.1%
Cc1c2oc3c(C)ccc(C(=O)N[C@@H]4C(=O)N[C@H](C(C)C)C(=O)N5CCC[C@H]5C(=O)N(C)CC(=O)N(C)[C@@H](C(C)C)C(=O)O[C@@H]4C)c3nc-2c(C(=O)N[C@@H]2C(=O)N[C@H](C(C)C)C(=O)N3CCC[C@H]3C(=O)N(C)CC(=O)N(C)[C@@H](C(C)C)C(=O)O[C@@H]2C)c(N)c1=O [Actinomycin D]	8.77 ± 0.95%
CC[C@H](Nc1ncnc2[nH]cnc12)c1nc2cccc(F)c2c(=O)n1-c1ccccc1 [CAL-101 (Idelalisib, GS-1101)]	73.5 ± 9.8%
CC[C@@H]1/C=C(\C)C[C@H](C)C[C@H](OC)[C@H]2O[C@@](O)(C(=O)C(=O)N3CCCC[C@H]3C(=O)O[C@H](/C(C)=C/[C@@H]3CC[C@H](Cl)[C@H](OC)C3)[C@H](C)[C@@H](O)CC1=O)[C@H](C)C[C@@H]2OC [Pimecrolimus]	78.1 ± 5.1%
CCN1CCN(Cc2ccc(Nc3ncc(F)c(-c4cc(F)c5nc(C)n(C(C)C)c5c4)n3)nc2)CC1 [Abemaciclib]	65.2 ± 4.2%
CNC(=O)c1cc(Oc2ccc(NC(=O)Nc3ccc(Cl)c(C(F)(F)F)c3)cc2)ccn1 [Sorafenib Tosylate]	148 ± 14%
CS(=O)(=O)OCCCCOS(C)(=O)=O [Busulfan]	121 ± 7.5%
CO[C@H]1O[C@@H]2O[C@@]3(C)CC[C@H]4[C@H](C)CC[C@@H]([C@H]1C)[C@@]24OO3 [Artemether]	105 ± 6.2%
COc1cc(N2CCC(N3CCN(C)CC3)CC2)ccc1Nc1ncc(Cl)c(Nc2ccccc2S(=O)(=O)C(C)C)n1	38.3 ± 2.1%
Nc1nc(F)nc2c1ncn2[C@@H]1O[C@H](COP(=O)(O)O)[C@@H](O)[C@@H]1O [Fludarabine Phosphate]	-11.4 ± 1.5%
Clc1ccc(Nc2nnc(Cc3ccncc3)c3ccccc23)cc1 [Vatalanib (PTK787) 2HCl]	84.5 ± 1.8%
COc1cc2nccc(Oc3ccc(NC(=O)NC4CC4)c(Cl)c3)c2cc1C(N)=O [Lenvatinib (E7080)]	69.6 ± 2%
O=C(O)C1(C(=O)O)CCC1.[NH2-].[NH2-].[Pt+2] [Carboplatin]	61.9 ± 9.4%
Cn1nnc2c(C(N)=O)ncn2c1=O [Temozolomide]	118 ± 5.8%
CCC[C@@H]1C[C@@H](C(=O)N[C@@H]([C@H]2O[C@H](SC)[C@H](O)[C@@H](O)[C@H]2O)[C@@H](C)O)N(C)C1 [Lincomycin HCl]	74.4 ± 15%
O=c1c(-c2ccc(O)cc2)coc2cc(O)cc(O)c12 [Genistein]	100 ± 2.1%
CNC(=O)c1cc(Oc2ccc(NC(=O)Nc3ccc(Cl)c(C(F)(F)F)c3)cc2)ccn1 [Sorafenib]	-8.05 ± 0.27%
Nc1cccc2c1C(=O)N(C1CCC(=O)NC1=O)C2=O (stereo not given) [Pomalidomide]	99.2 ± 2.3%
O=C(/C=C/c1cccc(S(=O)(=O)Nc2ccccc2)c1)NO [Belinostat (PXD101)]	7.52 ± 0.13%
COc1cc2c(cc1O)CC[C@@H]1[C@@H]2CC[C@]2(C)[C@@H](O)CC[C@@H]12 [2-Methoxyestradiol (2-MeOE2)]	98 ± 4%
